Assay outcomes deposited in PubChem by National Center for Advancing Translational Sciences (NCATS).
Cycloheximide cs – Cycloheximide Counterscreen for Small Molecule Inhibitors of Shiga Toxin; cell reporter, cycloheximide protein synthesis inhibition counterscreen; max response, %; 12% of 300,000 active; AID 2314, 2010; in the data active = max response mostly above about 13%, no sharp cut-off; inactive = mostly below about 14%; note: read at 38.3 µM for the half of the compounds with a filed dose; 0% is about no effect
AmpC inh detg – qHTS Inhibitors of AmpC Beta-Lactamase (assay with detergent) | P00811 | AmpC hydrolysis of nitrocefin, absorbance 480 nm, 0.01% Triton | Potency, µM (series often up to 114 µM), for the others: at the highest dose activity change, negative = inhibition, actives largely listed as inhibitors | 0.041% of 370,000 active | AID 485294, 2010;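 note: potency is the fitted concentration of half-maximal effect; 0% = no-compound wells and -100% = no-enzyme wells; nearly all actives have a fitted effect of over 25% in size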
Target sequence (P00811 whole entry, looked up): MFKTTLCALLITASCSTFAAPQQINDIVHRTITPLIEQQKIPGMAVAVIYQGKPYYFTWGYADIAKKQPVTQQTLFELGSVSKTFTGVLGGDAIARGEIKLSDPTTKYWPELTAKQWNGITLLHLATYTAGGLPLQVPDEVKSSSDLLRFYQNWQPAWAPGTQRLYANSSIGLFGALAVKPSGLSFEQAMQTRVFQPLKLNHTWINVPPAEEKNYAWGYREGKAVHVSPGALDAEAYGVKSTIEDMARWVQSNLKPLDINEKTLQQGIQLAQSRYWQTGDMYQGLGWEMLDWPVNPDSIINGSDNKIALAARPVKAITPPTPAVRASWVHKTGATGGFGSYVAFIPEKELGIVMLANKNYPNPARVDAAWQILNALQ
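20 mM phosphate pH 7.0 + 0.01% (detergent screen) or 0.0001% Triton X-100; 5.3 nM AmpC reagent; cpd preinc 15 min RT; nitrocefin (800 uM stock) to start; A480 q20 s × 4 min; Activity was normalised to no-enzyme and no-compound control wells.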
NS1 function inh – qHTS Assay for Inhibitors of Influenza NS1 Protein Function; 0.4% of 270,000 active; AID 2326, 2010; Potency, µM (highest dose often 46.1 µM), for the others: at the highest dose activity, positive = more growth; calls by dose curve; note: potency is the fitted concentration of half-maximal effect; actives are rising curves; nearly all actives have a fitted effect of over 50% in size
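OD600 was taken as the measure of yeast growth restored by compound in an NS1-expressing S. cerevisiae strain. Cells had been washed out of glucose medium and diluted 1:100 into galactose -URA medium, pH 6.0.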
AmpC no deterg – qHTS Inhibitors of AmpC Beta-Lactamase (assay without detergent). P00811. AmpC nitrocefin hydrolysis, absorbance 480 nm, 0.0001% Triton. Potency, µM (doses to about 57.1 µM), for inactives: at the top dose activity change, negative = inhibition, usual class: inhibitors. 0.52% of 330,000 active;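 note: potency is the fitted concentration of half-maximal effect; plate controls were no compound for no effect and no enzyme for full effect; nearly all actives have a fitted effect of over 20% in size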
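AmpC (5.3 nM in the dispensed reagent) in 20 mM phosphate pH 7.0 with 0.01% (detergent screen) or 0.0001% Triton X-100 was preincubated with compounds for 15 min at room temperature. Nitrocefin was then added from an 800 uM solution, and hydrolysis was followed at 480 nm.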
Shiga toxin inh – A qHTS for Small Molecule Inhibitors of Shiga Toxin. 9.2% of 290,000 active. Vero cells, Shiga toxin protein synthesis inhibition reporter. inhibition, % at 38.7 µM; in the data active = inhibition mostly above about 28%, no sharp cut-off; inactive = mostly below about 43%; note: 0% is about no effect
Active calls of the source: *; ? = inconclusive; . = no result given; [ ] = dose if it differs, or a comment. Many of the other results were omitted from the sample, so hits are more common in it than they were. Unless noted, calls come from the whole dose curve; as a rule, active = well fitted curve in the direction sought with a large enough effect; inconclusive = small, poorly fitted or top-dose-only effect, or another doubt; inactive = no such curve, though single readings can be large; an effect the other way counts as inactive or inconclusive.

SMILES	Cycloheximide cs	AmpC inh detg	NS1 function inh	AmpC no deterg	Shiga toxin inh
COc1ccccc1CNC(=O)CS(=O)(=O)Cc1nc(-c2ccccc2C)oc1C	.	-8%	.	.	.
O=C(O)c1cccc(-c2nc3ccccc3[nH]2)c1	27*	?	14%	-13%	32*
CC1(C)CN=C(NCc2ccccc2Cl)S1	17*	-11%	-11%	-27%	55*
COCCn1c(C)cc(C(=O)COC(=O)c2ccc[nH]c2=O)c1C	2	-7%	9%	-6%	24
COC(=O)c1ccc(NC2=C(Cl)C(=O)OC2OC(=O)c2ccccc2)cc1 (configuration not stated)	42*	10µM*	.	4.5µM*	36
O=C(O)c1cc(-c2ccc(-c3ccccc3)cc2)nc2cc3ccccc3cc12	.	.	-8%	.	.
CC(=O)c1cccc(-n2c(CCC(=O)O)ccc2-c2ccccc2)c1	40*	-2%	3%	-11%	75*
COc1ccc2c(c1)CCc1c(C(=O)N(C)c3ccccc3)noc1-2	49*	4%	.	1%	123*
COc1ccc(Cn2c(=S)[nH]c3cc(OC)c(OC)cc3c2=O)cc1	31*	7%	.	-15%	50
CC(C)OCCCNc1ncnc2c1cnn2-c1ccccc1	11	0%	-2%	-5%	55*
O=C(NNC1=C(C(=O)C(F)(F)F)CCC1)c1cccc(O)c1	31*	?	7%	-37%	64*
CC(=O)c1c(C)n(-c2ccc(C)cc2)c2ccc(OC(=O)COc3ccccc3)cc12	.	14%	.	.	.
CC(C)COc1ccc(C(=O)CCN2CCCCC2)cc1	4	2%	-18%	6%	-8
COc1ccc2c(c1)CCc1c(C(=O)NCc3ccco3)noc1-2	34*	-12%	-10%	-15%	67*
O=C(Oc1ccccc1)c1cc2ccccc2o1	8	?	-2%	-25%	12
O=c1oc2cc(OCCO)ccc2c2c1CCCC2	2	-7%	-29%	-15%	2
Cc1c(C(=O)N2CCN(CC(=O)Nc3ccccc3Cl)CC2)oc2ccc(Br)cc12	.	5%	.	-17%	.
COc1ccc(N/C(C)=C/C(=S)Nc2ccccc2)cc1	32*	-7%	8%	-48%	43*
Cc1ccc(C)c(NC(=S)c2ccccn2)c1	50*	5%	-34%	-19%	95*
CN(C)C(=O)Oc1ccc(Br)cc1C(=O)Nc1ccc(F)c(Cl)c1	10	?	-40%	-39%	10
COCCn1c(C)cc(C(=O)COC(=O)c2ccc(Br)o2)c1C	29*	2%	-3%	31%	55*
Cc1c(-c2nc(-c3ccc4c(c3)[nH]c(=O)n4C)no2)cccc1[N+](=O)[O-]	.	3%	.	.	.
CCc1ccccc1NC(=O)COc1ccc2c(c1)OCO2	15*	-2%	.	-27%	47*
O=C(COc1ccccc1Cl)Nc1cc(-c2ccccc2F)nn1-c1ccccc1	.	19%	.	.	.
Cc1ccc(NC2CCCN(C(=O)c3cccs3)C2)cc1C (configuration not stated)	9	5%	6%	1%	30
SMILES	Cycloheximide cs	AmpC inh detg	NS1 function inh	AmpC no deterg	Shiga toxin inh
COc1ccc(S(=O)(=O)N2CCC(N3CCN(Cc4ccccc4)C(=O)C3=O)CC2)cc1	.	0%	.	.	.
CCS(=O)(=O)Nc1ccc(-c2nc3cccnc3s2)cc1	41*	7%	-2%	-22%	73*
COC(=O)c1ccc(C(=O)OCc2nc3cc4ccccc4cc3[nH]2)cc1	29*	0%	3%	-11%	14*
O=C(Nc1nnc(-c2ccncc2)o1)c1cccc(N2C(=O)CCC2=O)c1	-1	2%	.	-5%	-8
Cc1ccc(NC(=O)Nc2cccc(F)c2)nc1	26*	-13%	3%	-17%	21
CC(=O)Nc1ccc(C(=O)OCC(=O)Nc2c(C)n(C)n(-c3ccccc3)c2=O)cc1	.	.	.	-13%	.
O=C(Nc1nc2ccccc2s1)c1cc(-c2ccco2)nc2ccccc12	50*	-8%	0%	-36%	60*
CC(C)Cc1cc(C(=O)N2N=C(C(F)F)CC2(O)C(F)F)c2ccccc2n1 (configuration not stated)	-2	-2%	-31%	-16%	-5
COc1ccccc1NC(=O)c1ccc2nc(C)sc2c1	46*	0%	-20%	-5%	83*
O=C(/C=C/Nc1ccc(Nc2ccccc2)cc1)c1cccs1	63*	7%	?	-36%	103*
O=C(CSCc1ccc(Cl)cc1)c1ccco1	21*	-12%	-10%	-26%	73
Cc1cc(C(=O)COc2ccc(F)cc2Br)c(C)n1C	30*	3%	.	-15%	63
COC(=O)c1sccc1NC(=O)Nc1ccc(C)cc1	45*	-8%	-39%	-57%	87*
O=C(COC(=O)c1cccnc1)Nc1ccccc1	-4	-5%	11%	-8%	-4
Cc1ccc2c(c1)cc1c(=O)n(CC(=O)NC3CCCCC3)nc(C)n12	.	26%	.	.	.
CCn1c(=O)c2ccccc2n(CC(=O)NC2CCCCC2)c1=O	-4	3%	10%	2%	-2
O=C(NNC(=O)C1C2CCCCC21)c1coc(=O)c(Br)c1 (configuration not stated)	51*	-2%	9%	-54%	57*
CN(CC(=O)Nc1ccc(F)cc1)C(=O)c1ccc2ccccc2n1	.	-21%	.	-14%	.
COc1ccc2c(c1)CCc1c(C(=O)NCCCn3ccnc3)noc1-2	2	-9%	-6%	2%	10
CCOC(=O)N1CCC(NC(=O)c2c(C)nn(-c3cccc(C)c3)c2-n2cccc2)CC1	.	4%	.	.	.
c1ccc(COc2ccc(CN3CCN(c4ccccn4)CC3)cc2)cc1	41*	?	-87%	40%	93*
O=C(COc1ccc2c(c1)OCO2)Nc1ccccc1C(F)(F)F	31*	5%	-8%	-10%	87*
CCCCCCCCCCC(C)=O	-5	.	.	.	-6
COc1ccc(-c2nc3ccccc3[nH]2)cc1	25*	1%	-158%	-21%	27
CC(=O)Nc1cccc(N)c1	.	3%	.	-8%	.
CC(=O)N1CCc2c(sc3c2c(=O)n(CCc2ccccc2)c(=O)n3CC(=O)Nc2ccccc2F)C1	.	21%	.	.	.
ONCc1ccccc1	4	.	.	.	1
COCC(C)NC(=O)c1noc2c1CCc1cc(OC)ccc1-2 (configuration not stated)	33*	-13%	-35%	-1%	83*
COc1ccccc1Nc1nc(-c2sc(NC(=O)c3cccc(Cl)c3)nc2C)cs1	14*	?	5%	-37%	10
COc1ccc2[nH]c(=O)c(-c3nnn(-c4ccccc4)n3)cc2c1	2	4%	-2%	-12%	24
